Molecules are shown by their SMILES. In all, about 1,200 compounds went through this assay and about 480 (40%) were called active. How the calls were made is not given here. So high a share suggests a set chosen from earlier hits. A selection follows. Entries with a potency or affinity are not part of this list.

This experiment can be described thus: HepG2 cell cytotoxicity, dose response, cytotoxicity control, CellTiter-Glo luminescence, cherry-pick, set 2 (AID 743395). The settings on record: HepG2 viability, CellTiter-Glo ATP luminescence, 72 h; series mostly up to 26 µM.
In the case of `COc1cc2c(cc1OC)C(c1cccs1)N(C(=O)c1cccnc1)CC2` (stereo unspecified), the compound was classed as inactive. The same measure for `Cc1cc(C(=O)CN2CCN(CC(=O)Nc3ccc(F)cc3)CC2)c(C)n1C1CC1`: “inactive”; for `CCCOc1ccc(C(=O)CCCC(=O)c2ccc(OCCC)cc2)cc1`: “inactive”; for `CCOc1ccc(C(=O)NCC(=O)N2CCN(Cc3ccccc3)CC2)cc1`: “inactive”. The same measure for `CN1/C(=C\C=C2/SC(=S)N(CC(=O)O)C2=O)C(C)(C)c2ccccc21`: “inactive”. Take `C=CCN(CC=C)C(=S)Nc1ccc(OC)c(OC)c1`: the call was inactive. On to `CCOc1ccc(C(=O)NNC(=O)CCNC(=O)c2ccc(Br)cc2)cc1OC`, for which the compound was called inactive. The same measure for `Cc1ccc(CNC(=O)COC(=O)c2ccc(S(=O)(=O)N(C)C)cc2)cc1`: “inactive”; for `Cc1nnc(NC(=O)CSc2nccn2-c2cccc(C)c2C)s1`: “inactive”; for `Cc1cc(Br)c(NC(=O)C(C)Sc2nnnn2C)c(Br)c1` (stereo unspecified): “inactive”. As to `CC(C)NC(=O)c1ccc(COc2cccc3ccccc23)o1`, the call was inactive. Turning to `NS(=O)(=O)c1ccc(NNC(=O)c2ccc(Br)o2)c([N+](=O)[O-])c1`, the call was inactive.

For `Cc1cc(C(=O)NNC(=O)c2ccc(Cl)c(S(N)(=O)=O)c2)c(C)o1`, the compound was called inactive.

Take `Cc1ccc(S(=O)(=O)N2CCOCC2)cc1NC(=O)CSc1n[nH]c(N)n1`: the result was inactive.

With `O=C(Nc1ccccc1F)N1C[C@H]2[C@@H](c3ccccc31)[C@@H](CO)N2C(=O)c1ccccn1`, the compound was classed as inactive. `COc1ccccc1NS(=O)(=O)c1cc(C(=O)N2CCCCCC2)ccc1C`: the call was inactive. Regarding `COc1ccccc1NS(=O)(=O)c1cc(N=N/C(C(=O)Nc2ccc(Cl)cc2)=C(/C)O)ccc1C`, the outcome was inactive.

Turning to `Cc1ccc(C(=O)NNC(=O)c2ccc(S(=O)(=O)N3CCCCC3)cc2)cc1`, the compound was called inactive. With `O=C(NC(=S)Nc1ccc(-c2ccccc2)cc1)c1ccccc1` the entry was “inactive”; with `COc1ccccc1N1CC(C(=O)Nc2ccc(S(=O)(=O)N3CCCC3)cc2)CC1=O` (stereo unspecified), “inactive”.

Consider `CNC(=O)C1CC(=O)N(c2ccc(OCC(=O)Nc3ccccc3)cc2)C1` (stereo unspecified), for which the compound was called inactive. The same measure for `COc1ccc(C2=NOC(C(=O)NCc3ccccc3)C2)cc1` (stereo unspecified): “inactive”; for `COc1ccc(Cc2nnc(NC(=O)c3ccc(F)cc3)s2)cc1OC`: “inactive”; for `COc1ccc2c(c1)c(CC(=O)OCC(=O)O)c(C)n2C(=O)c1ccc(Cl)cc1`: “inactive”. With `Cc1ccc(S(=O)(=O)N2CCN(C(=O)COC(=O)/C=C/c3ccc(Cl)cc3)CC2)c(C)c1` the entry was “inactive”; with `N#Cc1ncn(C2OC(CO)C(O)C2O)c1N` (stereo unspecified), “inactive”; with `Cc1cc(Cl)cc(C)c1OCCn1ccnc1`, “inactive”. With `Cc1ccc(NC(=O)COC(=O)CCC2CCCC2)c(Br)c1` the entry was “inactive”; with `COc1ccc2c3c([nH]c2c1)[C@@H](CO)N(S(=O)(=O)c1cn(C)cn1)CC31CCN(CC2CCCCC2)CC1`, “inactive”; with `CCCC(=O)Nc1ccc2c(c1)C(=O)N(C)C[C@@H](OC)[C@H](C)CN(C(=O)CN1CCOCC1)[C@H](C)CO2`, “inactive”. For the compound `Cc1ccc(/C=N/NC(=O)C2COc3ccccc3O2)s1` (stereo unspecified), the compound was classed as inactive. With `NS(=O)(=O)c1ccc(Cl)c(S(N)(=O)=O)c1` the entry was “inactive”; with `CCN(CC)c1ccc(/C=C(/C#N)c2nc3ccc(C)cc3[nH]2)c(OC(C)C)c1`, “inactive”; with `Cc1cc(C)c(C(=O)NC2CCCc3c2cnn3-c2cccc(C)c2C)o1` (stereo unspecified), “inactive”. With `CCNC(=S)NNC(=O)CC(C)C` the entry was “inactive”; with `O=C(/C=C/c1ccco1)NC(=S)Nc1nc(-c2ccc3ccccc3c2)cs1`, “inactive”; with `CC(=O)NC(=S)Nc1ccc(NC(=S)NC(=O)/C=C/c2ccco2)cc1`, “inactive”.

Turning to `CN(C(=O)c1ccccc1C(=O)OCC(=O)Nc1ccc(S(N)(=O)=O)cc1)c1ccccc1`, the call was inactive. For the compound `CCCCc1nc(Cl)c(CO)n1Cc1ccc(-c2ccccc2-c2nn[nH]n2)cc1`, the result was inactive. For `COc1cc(NC(=O)COC(=O)c2n[nH]c3ccccc23)c(C)cc1[N+](=O)[O-]`, the call was inactive. For `COCCSc1ccccc1C(=O)Nc1cc([N+](=O)[O-])ccc1OC`, the call was inactive. For `C=CCn1c(SCC(=O)N(C)C2CCS(=O)(=O)C2)nc2ccccc2c1=O` (stereo unspecified), the compound was called inactive. For `COC(=O)c1cc2c(=O)c3ccccc3oc2nc1/C=C/N(C)C`, the compound was classed as inactive.

Consider `O=C(Cc1ccccn1)NCC[C@@H]1CC[C@H](NC(=O)Nc2ccc(C(F)(F)F)cc2)[C@H](CO)O1`, for which the outcome was inactive. With `CCOC(=O)C1=CN(Cc2ccco2)S(=O)(=O)NC1c1ccc(C(F)(F)F)cc1` (stereo unspecified) the entry was “inactive”; with `Cc1cc(C(=O)CN2C(=O)C(=O)N(Cc3ccccc3)C2=O)c(C)n1Cc1ccccc1`, “inactive”; with `CC(C)[N+]1(C)[C@@H]2CC[C@@H]1CC(OC(=O)C(CO)c1ccccc1)C2` (stereo partly specified), “inactive”. The same measure for `Cc1noc(C)c1NC(=O)N(C)C[C@H]1Oc2cc(C#CCC3CCCC3)ccc2S(=O)(=O)N([C@@H](C)CO)C[C@@H]1C`: “inactive”; for `CCC1(C)Cc2ccccc2-c2nc[nH]c(=O)c21` (stereo unspecified): “inactive”. For the compound `O=S(=O)(c1ccc(OCc2ccc(Br)cc2)cc1)N1CCOCC1`, the compound was classed as inactive. The same measure for `COc1cc(C(c2sc3nc(C)nn3c2O)N2CCN(c3ccccc3)CC2)cc(OC)c1OC` (stereo unspecified): “inactive”; for `Cn1nnnc1N=N/C(=N/Nc1ccccc1)c1ccccc1`: “inactive”; for `Cc1cccc(C(=O)NCC(=O)OCC(=O)N(C)CC(=O)Nc2ccccc2Cl)c1`: “inactive”. As to `C[C@@H]1CN([C@H](C)CO)S(=O)(=O)c2ccc(C#Cc3ccccc3F)cc2O[C@H]1CN(C)C(=O)Cc1cccnc1`, the result was inactive.

On to `COc1ccccc1C#Cc1ccc2c(c1)O[C@@H](CN(C)Cc1cccnc1)[C@H](C)CN([C@@H](C)CO)S2(=O)=O`, for which the compound was classed as inactive. The same measure for `C[C@H]1CN([C@@H](C)CO)S(=O)(=O)c2ccc(/C=C/c3ccccc3)cc2O[C@H]1CN(C)Cc1ccccc1`: “inactive”; for `COc1ccccc1C#Cc1ccc2c(c1)O[C@H](CN(C)Cc1cccnc1)[C@H](C)CN([C@@H](C)CO)S2(=O)=O`: “inactive”.

In the case of `O=C(CNC1CCCCC1)NN=C(c1ccccc1)c1ccccc1`, the call was inactive. With `O=C(NC1CCCCC1)c1cc(C2CC2)nn1-c1ccccc1`, the call was inactive. The same measure for `Clc1ccc(Nc2ccc3ccccc3n2)cc1`: “inactive”. On to `Cc1cc(Nc2ccc(Br)cc2)nc2ccccc12`, for which the result was inactive. Regarding `CC(=O)Nc1ccc(S(=O)(=O)Nc2cccc(-c3nc4cc(C)ccc4o3)c2)cc1`, the call was inactive. The same measure for `CC(=O)Nc1cccc(NC(=O)CN2c3cccc4cccc(c34)S2(=O)=O)c1`: “inactive”; for `CC(=O)Nc1ccc(S(=O)(=O)N2c3ccccc3C(C)=CC2(C)C)cc1`: “inactive”. Take `CCC1(C2=CCCCC2)C(=O)NC(=S)N=C1N` (stereo unspecified): the compound was classed as inactive. For the compound `Cc1cccc(S(=O)(=O)N2C[C@H]3[C@@H](c4ccccc42)[C@H](CO)N3CC2CCCC2)c1`, the compound was called inactive. Consider `CCCNC(=O)N1CC2(CN(S(=O)(=O)c3cccc(OC)c3)C2)c2c(n(C)c3cc(OC)ccc23)[C@H]1CO`, for which the call was inactive.

For `N#Cc1ccc(-c2ccc3c(c2)[C@H]2[C@H](CCN2S(=O)(=O)c2ccccc2F)[C@@H](CO)N3)cc1`, the compound was called inactive. With `N#Cc1ccc(-c2ccc(C3[C@@H]4CN(C(=O)C5CCC5)C[C@H]3N4)cc2)cc1` (stereo partly specified) the entry was “inactive”; with `COc1cccc(-c2ccc([C@H]3[C@@H](CO)N(C(=O)c4ccccn4)[C@H]3C#N)cc2)c1`, “inactive”; with `CCOC(=O)/C(=C/C=C1\Sc2cc(C)c(C)cc2N1CC)C(C)=O`, “inactive”. With `COCC(C)n1c(SCC(=O)N2CC(=O)Nc3ccccc32)nc2ccccc2c1=O` (stereo unspecified), the call was inactive. The same measure for `CCN(CC(=O)Nc1c(F)cccc1F)C(=O)C1CC1`: “inactive”; for `CN(c1ccc(OCCOc2ccccc2Cl)cc1)S(=O)(=O)c1ccccc1`: “inactive”. With `Cn1c(=O)c(NC2CCCCC2)c2c3c(cccc31)C(=O)c1ccccc1-2` the entry was “inactive”; with `O=C1c2cccc3c(N4CCCCC4)ccc(c23)C(=O)N1c1cccc(O)c1`, “inactive”; with `Cc1cccc(C(=O)N(Cc2ccco2)c2c(N)n(Cc3ccccc3)c(=O)[nH]c2=O)c1`, “inactive”. `O=C(COC(=O)/C=C/c1ccccc1Cl)NC(=O)NCc1ccccc1`: the outcome was inactive. The same measure for `COc1ccccc1N(C)S(=O)(=O)c1ccc(C(=O)Nc2nccs2)cc1`: “inactive”.

Take `CC1CN(S(=O)(=O)c2ccc(C(=O)Nc3ccccc3F)cc2)CC(C)O1` (stereo unspecified): the outcome was inactive.

Regarding `c1ccc(-c2csc(NC3=NCCCCC3)n2)cc1`, the call was inactive. For the compound `CCOc1cc(OCC)c(C(C)=O)cc1OCC`, the compound was classed as inactive. `CCn1c(SCC(=O)N/N=C/c2ccc(O)c(OC)c2)nc2ccccc21`: the call was inactive.

Regarding `COc1cccc2c1C(=O)C=C(C)C2=O`, the compound was called inactive. The same measure for `Cc1ccc(NC(=O)c2ccc(Cl)c(S(=O)(=O)Nc3c(C)n(C)n(-c4ccccc4)c3=O)c2)cc1Cl`: “inactive”; for `O=c1[nH]c(CN2CCN(c3ccc(O)cc3)CC2)nc2scc(-c3ccc(Cl)cc3)c12`: “inactive”. With `CCOC(=O)N1CCN(C(=O)C2CCC(=O)N(CCCN3CCCC3=O)C2)CC1` (stereo unspecified) the entry was “inactive”.

`COc1ccccc1NS(=O)(=O)c1ccc(C)c(C(=O)Nc2cc(C)on2)c1`: the call was inactive. For `COc1ccc(Cl)cc1C(=O)NNC(=O)CCNS(=O)(=O)c1ccccc1`, the call was inactive. On to `COC(=O)c1ccc(CS(=O)(=O)c2ccc(F)cc2)o1`, for which the compound was called inactive.

On to `Nc1[nH]nc2ncc3cc4ccccc4nc3c12`, for which the compound was called inactive. With `Clc1cccc(-c2ccc(C=Nc3ccc(N4CCOCC4)cc3)o2)c1Cl` the entry was “inactive”. The same measure for `COC(=O)COc1cccc2c(=O)n(CC(=O)NCc3ccccc3)ccc12`: “inactive”; for `O=C(CN1CCOc2ccccc21)NCc1ccc(Cl)cc1`: “inactive”; for `O=C(N/N=C/c1cccs1)c1cccc(NC(=O)c2ccccc2Cl)c1`: “inactive”. The same measure for `O=C(c1ccc(S(=O)(=O)NCC2CCCO2)cc1)N1CCN(c2cccc(Cl)c2)CC1` (stereo unspecified): “inactive”; for `O=C(CSc1nc2nn(-c3ccccc3)c(=O)c-2c2n1CCCCC2)Nc1ccc(OC(F)F)cc1`: “inactive”. On to `COc1cc(OC)c2c(-c3cccc(-c4ccc(OC)c(F)c4)c3)cc(=O)oc2c1`, for which the compound was called inactive. With `Cc1ccc(-c2cccc(-c3cc(=O)oc4ccc(C(C)(C)C)cc34)c2)cc1`, the call was inactive. Consider `COc1ccc(-c2c(C)cc3oc(=O)cc(-c4ccccc4)c3c2C)cc1OC`, for which the outcome was inactive. The same measure for `COc1cc(OC)c2c(-c3cccc(-c4ccc(OC)c(OC)c4)c3)cc(=O)oc2c1`: “inactive”.
